Several values for one entry are separate records, joined by “and”; a condition that tells them apart may be missing. Equal entries are not always repeated. Out of some 5,500 compounds screened, about 2,000 (36%) were called active. About 18% were inconclusive and are not listed. Cut-off read from the data, not from the text of the source: active = normalized growth mostly below about 0.91 (no sharp cut-off); inconclusive = no clear call, values can overlap the other calls; inactive = mostly above about 0.92. Some of the results follow.
Assay: chemical genetic growth profiling, strain panel (AID 1159580);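 note: tested at 20 µM; growth read once vehicle control cultures reached saturation at 30 °C; 1 = growth at the plate median or of vehicle wells; lower values mean less growth of the strain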
Conditions: S. cerevisiae deletion strains, growth OD

Measured: normalized growth

O=C(CCc1ccc(O)cc1)c1c(O)cc(O)cc1O[C@@H]1O[C@H](CO)[C@@H](O)[C@H](O)[C@H]1O
inactive: locus YAL021C, strain ccr4, active compounds read low 1.01 | locus YAL026C, strain drs2, active compounds read low 1.01 | locus YAL030W, strain snc1, active compounds read low 1.01 | locus YBL061C, strain skt5, active compounds read low 1.02 | locus YBR009C, strain hhf1, active compounds read low 1.02 | locus YBR021W, strain FUR4, active compounds read low 1.01 | locus YBR023C, strain chs3, active compounds read low 1.01 | locus YBR171W, strain sec66, active compounds read low 1.05 | locus YBR229C, strain ROT2, active compounds read low 1.02 | locus YBR231C, strain swc5, active compounds read low 1.02 | locus YBR279W, strain paf1, active compounds read low 1 | locus YCL011C, strain gbp2, active compounds read low 1.02 | locus YCL016C, strain dcc1, active compounds read low 1.02 | locus YCL029C, strain bik1, active compounds read low 0.982 | locus YCL061C, strain MRC1, active compounds read low 1.02 | locus YCL069W, strain vba3, active compounds read low 1.01 | locus YCR088W, strain abp1, active compounds read low 1.01 | locus YDL005C, strain med2, active compounds read low 1.02 | locus YDL035C, strain GPR1, active compounds read low 1.04 | locus YDL040C, strain nat1, active compounds read low 1.01 | locus YDL074C, strain BRE1, active compounds read low 1.05 | locus YDL101C, strain DUN1, active compounds read low 1.02 | locus YDL134C, strain PPH21, active compounds read low 1.06 | locus YDL185W, strain tfp1, active compounds read low 0.993 | locus YDL192W, strain arf1, active compounds read low 0.986 | locus YDR001C, strain nth1, active compounds read low 1.01 | locus YDR069C, strain doa4, active compounds read low 1.03 | locus YDR101C, strain arx1, active compounds read low 0.998 | locus YDR137W, strain rgp1, active compounds read low 0.993 | locus YDR159W, strain sac3, active compounds read low 1.03 | locus YDR162C, strain NBP2, active compounds read low 1.06 | locus YDR195W, strain ref2 0.997 | locus YDR297W, strain sur2, active compounds read low 1.02 | locus YDR318W, strain mcm21, active compounds read low 0.986 | locus YDR334W, strain swr1, active compounds read low 1.02 | locus YDR335W, strain msn5, active compounds read low 1.01 | locus YDR388W, active compounds read low 0.992 | locus YDR392W, strain spt3, active compounds read low 1.02 | locus YDR502C, strain sam2, active compounds read low 0.998 | locus YEL003W, strain gim4, active compounds read low 1.01 | locus YEL037C, strain rad23, active compounds read low 1.01 | locus YEL061C, strain CIN8 (second series), active compounds read low 1.01 | locus YEL061C, strain CIN8, active compounds read low 1.02 | locus YER015W, strain faa2, active compounds read low 1.02 | locus YER016W, strain bim1, active compounds read low 1.01 | locus YER110C, active compounds read low 0.981 | locus YER111C, strain swi4, active compounds read low 1.02 | locus YER155C, strain BEM2 (second series), active compounds read low 1.02 | locus YER155C, strain BEM2, active compounds read low 1 | locus YER167W, strain BCK2, active compounds read low 1.02 | locus YFR010W, strain ubp6, active compounds read low 1.01 | locus YGL078C, strain dbp3, active compounds read low 0.985 | locus YGL086W, strain mad1, active compounds read low 1.01 | locus YGL167C, strain pmr1, active compounds read low 1.03 | locus YGL173C, strain kem1, active compounds read low 1.02 | locus YGL227W, strain vid30, active compounds read low 1.02 | locus YGL240W, strain doc1, active compounds read low 1.02 | locus YGL248W, strain PDE1, active compounds read low 1.03 | locus YGL253W, strain hxk2, active compounds read low 1.02 | locus YGR135W, strain pre9, active compounds read low 1 | locus YGR252W, strain gcn5, active compounds read low 1.01 | locus YHR013C, strain ard1, active compounds read low 1.03 | locus YHR027C, strain rpn1, active compounds read low 1.02 | locus YHR030C, strain SLT2, active compounds read low 1.02 and 0.996 | locus YHR079C, strain IRE1 (second series), active compounds read low 1 | locus YHR079C, strain IRE1, active compounds read low 0.972 | locus YHR094C, strain hxt1, active compounds read low 0.988 | locus YHR129C, strain ARP1, active compounds read low 1.03 | locus YHR142W, strain chs7, active compounds read low 1.02 | locus YHR200W, strain rpn10, active compounds read low 1.02 | locus YIL066C, strain RNR3, active compounds read low 1.05 | locus YIL073C, strain SPO22, active compounds read low 1.01 | locus YIL125W, strain kgd1, active compounds read low 0.986 | locus YIR030C, strain dcg1, active compounds read low 0.973 | locus YJL092W, strain hpr5, active compounds read low 1.02 | locus YJL095W, strain BCK1 (second series), active compounds read low 1.01 | locus YJL095W, strain BCK1, active compounds read low 1.05 and 0.981 | locus YJL115W, strain asf1, active compounds read low 1.01 | locus YJL129C, strain trk1, active compounds read low 1.01 | locus YJL134W, strain LCB3, active compounds read low 1.01 | locus YJL154C, strain vps35, active compounds read low 1.01 | locus YJL164C, strain tpk1, active compounds read low 1.02 | locus YJL166W, strain qcr8, active compounds read low 1.02 | locus YJL168C, strain set2, active compounds read low 0.983 | locus YJL187C, strain SWE1 (second series), active compounds read low 1.03 | locus YJL187C, strain SWE1, active compounds read low 1.04 | locus YJR043C, strain POL32, active compounds read low 1.06 | locus YJR066W, strain TOR1, active compounds read low 0.942

— PubChem BioAssay AID1159580 (chemical genetic matrix, 2015)
